Assay outcomes: PubChem, The Scripps Research Institute Molecular Screening Center
CHO-K1 Ca antag – M1 antagonist counterscreen hit in parental CHO-K1 cells; AID 602250; ATP-induced calcium, Fluo-8 fluorescence; inhibition, % at 3 µM; 360,000 tested, 0.6% active;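 active = inhibition above a per-plate cutoff, the plate's mean sample inhibition plus 3 SD, cut at about 24% in these data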;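 note: 0% = DMSO plus EC80 ATP and 100% = DMSO alone without ATP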
M1 antag – human M1 muscarinic receptor antagonists, primary screen, CHO-K1 cells, Fluo-8 calcium fluorescence, 1536-well; CHO-K1 hM1, ACh EC80 antagonist; inhibition, % at 3 µM; 360,000 tested, 1.3% active;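 active = percent inhibition above its own plate's cutoff, namely the mean of that plate's compound wells plus 3 SD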;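 note: peak over basal fluorescence ratio during 140 s after agonist addition; 0% = ACh EC80 plus DMSO and 100% = DMSO alone without agonist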
Target sequence (P11229 whole entry, looked up): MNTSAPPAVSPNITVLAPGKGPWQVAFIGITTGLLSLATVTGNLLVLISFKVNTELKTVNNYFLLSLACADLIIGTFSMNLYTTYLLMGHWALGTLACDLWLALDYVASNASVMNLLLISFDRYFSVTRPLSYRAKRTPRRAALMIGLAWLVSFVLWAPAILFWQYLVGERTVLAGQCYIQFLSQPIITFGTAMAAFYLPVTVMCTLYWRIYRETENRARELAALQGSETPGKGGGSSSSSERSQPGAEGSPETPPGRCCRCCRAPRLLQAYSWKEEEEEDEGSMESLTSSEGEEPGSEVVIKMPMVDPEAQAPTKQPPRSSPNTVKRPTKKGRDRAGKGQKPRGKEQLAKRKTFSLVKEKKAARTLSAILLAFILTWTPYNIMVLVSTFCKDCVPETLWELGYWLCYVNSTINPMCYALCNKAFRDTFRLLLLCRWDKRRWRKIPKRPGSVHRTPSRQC
M1 ag – human M1 muscarinic receptor agonists, primary screen, Fluo-8 calcium fluorescence, CHO-K1 cells, HTS. Muscarinic acetylcholine receptor M1 (Homo sapiens), P11229. CHO-K1 hM1, agonist mode; 0% DMSO, 100% acetylcholine EC100. activation, % at 3 µM. 360,000 tested, 0.33% active;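 active = activation above the run's mean compound activation plus 3 SD, cut at about 16% in these data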;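 note: peak over basal fluorescence ratio within a 140 s kinetic read after compound addition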
M1 PAM parental – nonselective calcium activators in parental CHO-K1 cells, primary screen, counter-screen for M1 PAM project, cell-based, Fluo-8 calcium fluorescence, full deck, 1536-well; ATP EC20; 0% at ATP EC20, 100% at ATP max; activation, % at 3 µM; 360,000 tested, 0.02% active;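 active = activation above the run cutoff, the mean activation of all test compounds plus 3 SD, cut at about 40% in these data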;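 note: peak over basal fluorescence ratio in a 140 s read after ATP addition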
M1 PAM – human M1 muscarinic receptor positive allosteric modulators, primary screen, CHO-K1 cells, Fluo-8 calcium fluorescence, 1536-well | CHO-K1 hM1, ACh EC20; 0% = ACh EC20, 100% = maximal ACh | activation, % at 3 µM | 360,000 tested, 0.088% active | AID 588819, 2011; in the data active = activation above about 19%, passing the limit was not always enough
M1 ag parental – counter-screen for M1 agonists: effect in parental CHO-K1 cells. 360,000 tested, 0.48% active. Fluo-8 calcium fluorescence; scaled to maximal ATP response, vehicle zero. AID 602248, 2012. activation, % at 3 µM; in the data active = activation above about 15%;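 note: untransfected CHO-K1 host cells lacking M1 receptor as counterscreen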
The depositor's hits bear a star; x = no result given. A selection: hits, their analogues and other compounds. The true share with any hit is near 2.3%.

SMILES	CHO-K1 Ca antag	M1 antag	M1 ag	M1 PAM parental	M1 PAM	M1 ag parental
O=S(=O)(NCc1ccccc1)c1ccc(S(=O)(=O)N(Cc2cccs2)CC2CCCO2)cc1 (stereo unspecified)	27.8*	-2.7	-1.3	-7.0	-0.8	0.0
COC(=O)N1CCCCC1c1cc(C(=O)Nc2ccccc2Cl)no1 (stereo unspecified)	-9.8	-22.6	2.3	10.4	27.6*	0.7
CN1CCC(OC(=O)c2ccco2)CC1	0.4	26.6	-7.9	-6.2	-16.5	1.0
CCN(CC)CCN1C(=O)C(=O)/C(=C(/O)c2c(C)[nH]c(C(=O)OC)c2C)C1c1ccccc1OC (stereo unspecified)	30.9*	8.2	-2.2	-6.5	0.2	0.1
O=C(NNC(=O)c1ccc([N+](=O)[O-])cc1)c1ccncc1	-9.7	-4.6	-1.5	21.4	5.7	0.3
CCOC(=O)Cc1csc(SCC(=O)N2CCN(c3ccccc3)CC2)n1	-12.8	-20.0	5.0	9.0	4.7	0.0
CCn1nnc2cc(C(=O)Nc3cc(OC)cc(OC)c3)ccc21	-10.2	-9.8	-2.0	4.3	7.6	0.6
CCOC(=O)[C@]12CCCC=C1N(Cc1ccco1)C(=O)[C@H](CC(=O)N1CCCCC1)C2	-12.6	x	x	-2.7	x	0.7
O=C(c1ccccc1Oc1ccc([N+](=O)[O-])cc1)N1CCOCC1	24.5*	-5.4	-3.8	-12.1	8.8	0.2
COc1ccc(C(=O)/C=C2\Sc3ccccc3N2C)cc1	-8.6	-7.6	-9.6	27.6	11.5	0.9
CCc1ccc(NC(=O)CSc2nc(=O)n3cc(C)ccc3n2)cc1	43.0*	4.0	-2.8	-8.0	-1.0	0.2
COc1ccc(C(=O)NNC(=O)c2ccc(F)c(S(=O)(=O)N3CCOCC3)c2)cc1	-20.5	-21.8	0.6	10.5	10.1	1.0
O=C(O)CSCC(=O)N(c1ccccc1)c1ccccc1	4.9	-23.4	-0.6	-0.2	11.9	-0.1
Cc1ccc(S(=O)(=O)/N=C2/NC(=O)/C(=C/c3cc([N+](=O)[O-])ccc3O)S2)cc1	14.9	29.4	32.0*	-20.9	-15.1	19.8*
O=C1C2C3C=CC(CC3)C2C(=O)N1c1ccccc1[N+](=O)[O-] (stereo unspecified)	1.3	-6.1	-9.4	20.0	13.3	0.2
COc1ccccc1CNc1nc(NCc2cccc(OC)c2OC)c2sccc2n1	-5.2	31.9	-0.3	10.9	-23.8	8.7
CN1CCN(CC#CCC(O)(c2ccccc2)C2CCCC2)CC1 (stereo unspecified)	17.3	34.1*	-5.8	-6.2	-16.5	-0.4
C/C(=N\Nc1c([N+](=O)[O-])c(C)nn1C)c1ccc(F)cc1F	-8.7	-1.0	-6.1	9.9	2.7	0.5
CCN=C(NCC)SC1CC(=O)N(c2cccc(OCC)c2)C1=O (stereo unspecified)	29.7*	43.6*	2.2	-8.2	-12.0	7.0
C[C@H]1COc2cccc(N3CCC[C@H]3CO)c2S(=O)(=O)N1	-9.6	x	x	-4.5	x	0.2
COc1ccc(/C=N/NC(=O)CNc2n[nH]c(=O)[nH]c2=O)cc1OC	26.9*	15.8	-4.2	-8.4	-9.3	-0.2
COc1cccc(-c2nc(CS(=O)(=O)CC(=O)NCCCc3ccccc3)c(C)o2)c1	-11.7	40.1*	-2.6	19.7	-20.7	0.4
CC(=O)N1CCc2cc(S(=O)(=O)N3CCc4ccccc43)ccc21	9.3	59.7*	0.7	0.8	-23.5	15.2*
OCCNCc1c(OCc2ccc(Cl)cc2)ccc2ccccc12	-4.0	27.2	-5.5	-32.0	-11.5	23.7*
CC(=O)Nc1cccc(-c2cnc(N)c(C(=O)c3cccnc3)n2)c1	-6.3	-8.0	-3.8	6.3	7.7	0.8
CC(C)(C)OC(=O)NCCCCCc1cn([C@@H](CO)C(=O)NCCCCCCCCCCC(=O)N2CCN(C(=O)OC(C)(C)C)CC2)nn1	23.5	74.3*	-2.9	-14.3	-36.0	18.5*
Cn1nc(C(F)(F)F)c(-c2ccc(Br)cc2)c1NC(=O)Nc1ccc(F)cc1F	19.5	38.3*	3.9	-20.6	-8.6	9.0
COc1cccc(NC(=O)N(C)C[C@H]2Oc3cc(Br)ccc3S(=O)(=O)N([C@H](C)CO)C[C@H]2C)c1	27.8*	20.4*	-3.5	-7.1	-12.2	0.3
CCCCN(CCCC)c1ccc(C(=O)c2ccccc2C(=O)O)c(O)c1	-0.7	4.7	36.7*	8.4	-11.5	15.3*
